Results on nine compounds are retold here after PubChem BioAssay (Tox21).

Records with an inconclusive call do not appear. Calls of active or inactive are those of the source. Calls come from the whole dose curve; as a rule, active = well fitted curve in the direction sought with a large enough effect in the repeat runs; inconclusive = weak or mixed curves; inactive = no such curve, though single readings can be large; an effect the other way counts as inactive or inconclusive.
% is set by controls: 0 for no effect and ±100 for the full control effect; potency is the fitted concentration of half-maximal effect.
Note: nearly all actives have a fitted effect of over 40% in size.

One assay has as its target Nuclear receptor subfamily 1 group I member 2 (Homo sapiens) (UniProt O75469). As to the kind of experiment: CYP3A4 induction through human pregnane X receptor (PXR) by small molecules, qHTS assay (AID 1346984). Particulars: DPX-2 HepG2 PXR, CYP3A4-luciferin luminescence, 24 h; series mostly up to 46.1 µM; activation: at the top concentration. The procedure, abridged:
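DPX-2 HepG2 cells carrying a PXR response element and CYP3A4-promoter luciferase construct, treated with compounds 24 hr at 37C. Then P450-Glo CYP3A4 Luciferin-IPA substrate (3uM final) for 3 hr at 37C, One-Glo added, luminescence read.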
(In general: Quantitative high-throughput screening tests each substance at several concentrations.)
Regarding `O=C(O)[C@@H]1CSCN1`, the “activation” value is 2.51% (inactive).
Turning to `CCN(CC)CCOc1ccc(Cc2ccccc2)cc1`, the Potency was 11.2 µM (active).
As for `Cc1cc2c(s1)Nc1ccccc1N=C2N1CCN(C)CC1`, the “activation” value is 7.91% (inactive).
Turning to `Cc1ccsc1C(=CCCN1CCC[C@@H](C(=O)O)C1)c1sccc1C`, the “activation” value is 19% (inactive).
Consider `CCCCN1C[C@H](O)[C@@H](O)[C@H](O)[C@H]1CO`, for which the “activation” value is -13.6% (inactive).
In the case of `c1ccc(CN(CC2=NCCN2)c2ccccc2)cc1`, the “activation” value was 15.3% (inactive).
For `CN1CCN(C2=Nc3ccccc3Oc3ccc(Cl)cc32)CC1`, the Potency is 1.26 µM (active).
Take `Cc1cccc(C)c1NC(=O)CN1CCCCCC1`: the Potency was 14.1 µM (active).
In the case of `C=CCc1cc(OC)c(O)c(C(=O)NCCO)c1`, the “activation” value is -7.73% (inactive).

For the next assay the target is unchanged. As to the kind of experiment: Human pregnane X receptor (PXR) activation by small molecules, qHTS assay (AID 1346985). The following applies: DPX-2 HepG2 CYP3A4-luciferase, 24 h; series mostly up to 38.3 µM; activation: at the top concentration. A digest of the protocol:
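DPX-2 cells (HepG2 co-transfected with a PXR response element and a CYP3A4-promoter luciferase construct) were seeded at 2,000 per well, rested 5 hr at 37C, then exposed to DMSO-dissolved compounds for 24 hr. Activation was read as luciferase luminescence.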
In the case of `O=C(O)[C@@H]1CSCN1`, the “activation” value was -4.75% (inactive).
For `CCN(CC)CCOc1ccc(Cc2ccccc2)cc1`, the Potency is 4.47 µM (active).
Regarding `Cc1cc2c(s1)Nc1ccccc1N=C2N1CCN(C)CC1`, the “activation” value was 8.08% (inactive).
Consider `Cc1ccsc1C(=CCCN1CCC[C@@H](C(=O)O)C1)c1sccc1C`, for which the “activation” value is 4.92% (inactive).
On to `CCCCN1C[C@H](O)[C@@H](O)[C@H](O)[C@H]1CO`, for which the “activation” value was 5.12% (inactive).
Still for that read-out and setting: next, `c1ccc(CN(CC2=NCCN2)c2ccccc2)cc1`: 2.11% (inactive).
Consider `CN1CCN(C2=Nc3ccccc3Oc3ccc(Cl)cc32)CC1`, for which the “activation” value is 22.9% [at 17.1 µM] (inactive).
With `Cc1cccc(C)c1NC(=O)CN1CCCCCC1`, the “activation” value was 26.1% (inactive).
As to `C=CCc1cc(OC)c(O)c(C(=O)NCCO)c1`, the “activation” value is -3.87% (inactive).
